# Measured values as given in paper PMC4336329 (PLoS ONE, 2015).
# Hit rate of the full screen: of about 310,000 compounds, about 2,200 (0.71%) showed an effect of 50% or more. Effects have a minus sign here. The list comes from a sample in which strong results are over-represented; it also holds similar structures and randomly drawn compounds.
# Biological target: human ether-à-go-go-related gene (hERG) potassium channel (human, UniProt Q12809)
# Experiment: primary screen, population patch clamp on CHO cells stably expressing hERG; higher = less effect of the substance
# Sequence of human ether-à-go-go-related gene (hERG) potassium channel (Q12809 whole entry, looked up): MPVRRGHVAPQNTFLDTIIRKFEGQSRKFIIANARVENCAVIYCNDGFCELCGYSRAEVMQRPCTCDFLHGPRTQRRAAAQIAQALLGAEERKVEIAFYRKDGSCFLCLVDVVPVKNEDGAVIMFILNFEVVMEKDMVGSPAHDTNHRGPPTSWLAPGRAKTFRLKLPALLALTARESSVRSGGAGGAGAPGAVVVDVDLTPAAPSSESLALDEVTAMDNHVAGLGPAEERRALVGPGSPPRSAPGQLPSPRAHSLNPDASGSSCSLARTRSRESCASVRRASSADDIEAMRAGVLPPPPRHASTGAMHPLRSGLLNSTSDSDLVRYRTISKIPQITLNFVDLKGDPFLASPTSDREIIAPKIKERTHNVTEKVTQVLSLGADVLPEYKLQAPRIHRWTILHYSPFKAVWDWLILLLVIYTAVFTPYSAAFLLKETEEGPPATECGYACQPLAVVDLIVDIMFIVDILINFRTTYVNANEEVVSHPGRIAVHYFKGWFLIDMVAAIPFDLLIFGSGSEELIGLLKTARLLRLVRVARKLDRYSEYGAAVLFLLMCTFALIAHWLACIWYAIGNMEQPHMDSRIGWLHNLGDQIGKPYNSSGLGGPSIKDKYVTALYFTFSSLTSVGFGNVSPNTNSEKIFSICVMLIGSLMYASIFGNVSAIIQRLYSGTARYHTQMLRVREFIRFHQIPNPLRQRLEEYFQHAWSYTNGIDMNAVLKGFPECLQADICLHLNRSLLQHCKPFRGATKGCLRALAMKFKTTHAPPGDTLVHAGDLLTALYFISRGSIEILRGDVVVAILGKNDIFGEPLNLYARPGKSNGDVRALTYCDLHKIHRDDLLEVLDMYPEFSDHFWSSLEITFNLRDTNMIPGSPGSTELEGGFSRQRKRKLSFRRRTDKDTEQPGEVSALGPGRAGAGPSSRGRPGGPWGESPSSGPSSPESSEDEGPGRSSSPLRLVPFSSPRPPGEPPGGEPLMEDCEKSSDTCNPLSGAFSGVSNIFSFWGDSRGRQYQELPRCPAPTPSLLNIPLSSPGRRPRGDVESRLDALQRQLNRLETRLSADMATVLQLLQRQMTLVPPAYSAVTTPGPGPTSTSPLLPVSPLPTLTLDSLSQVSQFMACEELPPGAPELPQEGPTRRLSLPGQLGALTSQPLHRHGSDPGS
row,SMILES,"hERG current change (%, negative = inhibition) at 1uM [%]"
1,Cl.Clc1ccc(CN2C3=NCCN3c3ccccc32)cc1Cl,-72.3
2,COC(=O)[C@]1(C)N[C@H](c2ccc(-c3ccccc3)cc2)[C@@H]2C(=O)N(C)C(=O)[C@@H]21.O=C(O)C(F)(F)F,15.8
3,CCOC(=O)C1(Cc2ccccc2C(F)(F)F)CCN(C(C)CCn2cccn2)CC1 (stereo not drawn),-40.8
4,Cc1cc(C)nc(-n2ncc3c2CC(C)CC3=O)n1 (stereo not drawn),11.4
5,CCc1ccc(-n2nc3cc(C)c(N)cc3n2)cc1,13.3
6,COc1cccc(NC(=O)CCNC(=O)C2CCN(S(=O)(=O)c3ccc(F)cc3)CC2)c1,14.9
7,Cc1ccc(OC(F)F)c(NC(=O)Nc2ccc3c(c2)OCO3)c1,19.9
8,C=CCn1c(O)c(C(CC)=NCc2ccco2)c(=O)[nH]c1=O,2.16
9,COC(C(=O)Nc1ccc(S(=O)(=O)Nc2ccc(F)cc2)cc1)c1ccccc1 (stereo not drawn),7.53
10,Cc1ccc(NC(=O)C(c2ccccc2)N2CCN(CC(=O)NC3CC3)CC2)cc1Cl (stereo not drawn),-2.31
11,CCC(C)[C@H](NC(=O)[C@@H]1CSC2c3ccccc3C(=O)N21)C(=O)N1CCCCC1 (stereo partly drawn),8.7
12,CCN(CC)S(=O)(=O)c1ccc(C)c(NC(=O)CNCCN(C(C)C)C(C)C)c1.O=C(O)C(=O)O,-66.5
13,CCCN1CCC(=O)N([C@H](CSc2ccc(OC)cc2)c2ccccc2)CC1,-81.7
14,CCOC(=O)c1c(CN(CC)CC)n(-c2ccccc2)c2ccc(O)cc12,-45.6
15,COc1cccc(OC)c1NC(=O)C1CCCN1C(=O)NCc1ccccc1 (stereo not drawn),3.69
16,Fc1ccccc1CNc1ccc(Cl)c(Cl)c1,11.7
17,CCCc1[nH]n(-c2ccc([N+](=O)[O-])cc2)c(=O)c1C=NCCN1CCNCC1,-9.24
18,O=C(/C=C/c1ccc(F)cc1)NC(=S)Nc1ccccc1O,13.6
19,CCOc1ccccc1CN1CCN(Cc2nc3c(s2)CCCC3)CC1CCO (stereo not drawn),-26.6
20,Cc1ccc(SC[C@H](Cc2ccccc2)N2CCN(CCc3ccccc3)CCC2=O)cc1,8.27

row,SMILES,"hERG current change (%, negative = inhibition) at 1uM [%]"
1,N=c1c(S(=O)(=O)c2ccc(F)cc2)cc2c(=O)n3ccccc3nc2n1CC1CCCO1 (stereo not drawn),-2.33
2,O=C(NC1CCN(Cc2ccccc2)CC1)c1ccccc1,2.84
3,CCOc1cc(NC(=O)c2ccccn2)c(OCC)cc1NC(=O)c1ccc(OC)cc1,3.95
4,O=C(N/C(=C\c1ccc([N+](=O)[O-])cc1)C(=O)N1CCOCC1)c1cccc(Br)c1,-79
5,O=C(NCCCn1ccnc1)c1cccc(Br)c1,6.56
6,C/C(=N\NC(=O)c1cccc(Br)c1)c1cccc(NC(=O)c2ccc(C)o2)c1,2.01
7,CCC(=O)NC1CC2CCCC(C1)N2Cc1ccc(C)cc1 (stereo not drawn),-11.9
8,O=C(O)C(=O)O.c1ccc(COc2ccc(OCCCN3CCCCC3)cc2)cc1,-57.7
9,CCC(=O)N(Cc1ccc(C)cc1)Cc1cc2cc3c(cc2[nH]c1=O)OCO3,0.914
10,COc1ccc(CCN2CC(C(=O)N(C)Cc3ccccc3OC)CCC2=O)cc1 (stereo not drawn),26.7
11,N=c1c(C(=O)NC2CCCC2)cc2c(=O)n3ccccc3nc2n1CCCN1CCOCC1,-63.7
12,Cc1cc([N+](=O)[O-])ccc1NCc1cccc([N+](=O)[O-])c1,-56.6
13,COc1ccc(NC(=S)N(CCCN2CCC(C)CC2)Cc2cccs2)cc1,-47.5
14,O=C(CCN1CCN(c2ccccc2)CC1)N/N=C/c1ccccc1O,9.66
15,CN1CCC(=NNC(=O)CN(c2cccc(Br)c2)S(C)(=O)=O)CC1,1.22
16,CCN1CCN(Cc2nc(N)nc(Nc3ccc(C)c(C)c3)n2)CC1,-14.8
17,CN(C)CCCn1cnc2c(c1=N)C(c1ccccc1)c1ccc3ccccc3c1O2 (stereo not drawn),-61.9
18,CCC1CCCN1Cn1cnc2c([nH]c3ccc(OC)cc32)c1=O (stereo not drawn),-35.8
19,CC(Sc1nnc(C2CC2)n1C1CC1)C(=O)N(C)Cc1cccc(F)c1 (stereo not drawn),-2.8
20,CC(=O)c1cccc(NC(=O)/C(=C\c2ccco2)NC(=O)c2ccco2)c1,-50.7

row,SMILES,"hERG current change (%, negative = inhibition) at 1uM [%]"
1,CCN(Cc1nc2ccccc2c(=O)[nH]1)Cc1cc(=O)oc2cc(C)c(C)cc12,-25.2
2,COc1cccc(-c2nn(-c3ccc(C)cc3)cc2C(=O)NCC2CCCO2)c1 (stereo not drawn),-0.814
3,O=C(COc1ccc(Cl)cc1)N1CCN(Cc2ccccc2)CC1,3.32
4,O=C(CN1CCN(Cc2ccc(Cl)cc2)C1=O)NCCCN1CCN(c2ccc(F)cc2)CC1,-36.8
5,CC(C)(C)C(=O)Nc1c(Cl)cccc1OC(F)(F)F,12.4
6,O=CNc1ccc(OP(=O)(Oc2ccccc2)Oc2ccccc2)cc1,1.71
7,O=C(COc1ccccc1)NC1CCN(Cc2ccccc2)CC1,-8.39
8,CC(C)c1ccc(NC(=O)c2ccc3c(c2)C(=O)N(Cc2cccnc2)C3=O)cc1,8.25
9,O=C(c1ccccc1)c1ccc(NCCCn2ccnc2)c([N+](=O)[O-])c1,-65.4
10,O=C(C1CCN(CCCc2ccccc2)CC1)N(CCc1ccccc1)Cc1ccccc1.O=C(O)C(=O)O,-75
11,COc1cc(C)nc(N(C)S(=O)(=O)c2ccccc2Cl)n1,7.72
12,CSc1ccc(CN2CCC(n3nccc3NC(=O)c3ccccc3C)CC2)cc1,-83.8
13,O=C1CC2(CCN(C(=O)c3ccc(Br)cc3)CC2)Oc2ccccc21,-30.8
14,Cn1nccc1NC(=O)NC(=O)c1c(Cl)cccc1Cl,8.82
15,Cc1cc(CN2CCCC(CNC(=O)c3ccc(F)cc3)C2)cc(C)c1O (stereo not drawn),-14.5
16,Cl.OC(COCc1ccc(Cl)cc1)CN1CCc2ccccc2C1 (stereo not drawn),-27.3
17,COc1ccc(C(=O)N2CCN(c3ccccc3Cl)CC2)cc1S(=O)(=O)NC1CC1,7.63
18,COc1ccc(-n2nnnc2SCC(=O)Nc2nnc(C)s2)cc1OC,-7.62
19,CCOc1ccccc1NC(=O)CSc1nc2ccccc2c(=O)n1CC1CCCO1 (stereo not drawn),-35.6
20,CCN(CC(=O)Nc1ccc(NC(C)=O)cc1)C(=O)COc1ccccc1-c1ccccc1,12
